The list is not random: actives were taken first. Their share in the collection is about 17%.
DT40 TDP1 no CPT – qHTS for Inhibitors of human tyrosyl-DNA phosphodiesterase 1 (TDP1): qHTS in cells in absence of CPT | DT40 Tdp1-/- hTDP1 cells, no CPT, ATP luminescence, 48 h | Potency, µM (titrated, usually from 46.2 µM), usual class: inhibitors | actives 15% (n = 420,000) | AID 686978, 2013; note: nearly all actives have a fitted effect of over 55% in size
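No-CPT arm: Tdp1-/-;hTDP1 DT40 cells (400/well) plus compounds, incubated ≥48 hr at 37 °C. Readout CellTiter-Glo luminescence.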
HT1080NT lethal – kills 2HG-producing HT-1080-NT fibrosarcoma cells | HT-1080-NT fibrosarcoma viability, CellTiter-Glo ATP luminescence, 48 h | actives 1.6% (n = 360,000) | Potency, µM (doses to about 46.1 µM), actives largely listed as cytotoxic;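 note: NT is the 2HG producing partner of a matched IDH1 knockdown line; nearly all actives have a fitted effect of over 55% in size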
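Viability by CellTiter-Glo luminescence after 48 h compound exposure at 37C of HT-1080-NT cells (750/well, RPMI, 5% FBS). % activity scaled between DMSO wells and medium-only wells, then curve-fitted and categorized by curve class.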
HT1080 IDH1KD tx – HT-1080 IDH1 knockdown cell toxicity (counter line). HT-1080 IDH1 knockdown viability, ATP luminescence, 48 h. Potency, µM (highest dose often 46.1 µM), most hits filed as cytotoxic. actives 2% (n = 360,000). AID 686971
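% activity derives from luminescence (CellTiter-Glo), normalised to DMSO and no-cell wells. HT-1080-IDH1KD cells, 750/well, had 48 h compound exposure at 37 °C.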
HepG2 tox – counter-screen for TGF-b inhibitors: cytotoxicity in HepG2 cells; actives 0.76% (n = 410,000); HepG2 CAGA-GFP viability, ATP luminescence, 18 h; AID 588856; Potency, µM (doses to about 46.1 µM), actives largely listed as cytotoxic
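CellTiter-Glo luminescence gave cytotoxicity after 18 hours at 37 degrees C. The cells were HepG2 CAGA-GFP in 1% FBS DMEM, stimulated with 500 pg/mL TGF-beta after compound addition. %Activity was normalised to no-cell wells (complete cell-killing) and DMSO (no toxicity), and curves were fitted and classified.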
TGFb inhibitor – TGF-b pathway inhibition; Potency, µM (titrated, usually from 46.1 µM), actives largely listed as inhibitors; actives 1.2% (n = 410,000); AID 588855; HepG2 CAGA-GFP TGF-b/SMAD3 reporter, GFP fluorescence, 18 h; TGF-beta stimulated, 500 pg/mL final; note: nearly all actives have a fitted effect of over 65% in size
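Inhibition of TGF-beta-driven CAGA-GFP reporter expression in HEPG2 cells is measured by cellular GFP fluorescence after 18 h stimulation with 500 pg/mL recombinant TGF-beta in 1% FBS medium at 37 degrees C.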
DT40 TDP1 CPT – DT40-hTDP1 cell growth loss with CPT; chicken DT40 Tdp1-/-;hTDP1 cells + 20 nM CPT, ATP luminescence, 48 h; Potency, µM (highest dose often 46.2 µM), usual class: inhibitors; actives 12% (n = 420,000); AID 686979; note: nearly all actives have a fitted effect of over 55% in size
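Chicken DT40 Tdp1-/- cells stably complemented with human TDP1 were seeded at 400 cells/well in medium containing 20 nM camptothecin, exposed to pin-transferred compounds, and grown at 37 °C for at least 48 hr. Viability was read as ATP luminescence.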
Numbers stand for hits; - = inactive; ? = inconclusive; . = not tested or not shown; [ ] = another dose, or the depositor's remark. Calls come from the whole dose curve; as a rule, active = well fitted curve in the direction sought with a large enough effect; inconclusive = small, poorly fitted or top-dose-only effect, or another doubt; inactive = no such curve, though single readings can be large; an effect the other way counts as inactive or inconclusive.

SMILES	DT40 TDP1 no CPT	HT1080NT lethal	HT1080 IDH1KD tx	HepG2 tox	TGFb inhibitor	DT40 TDP1 CPT
O=C1CN(C(=O)c2ccc(Cl)cc2Cl)C(c2ccc(F)cc2)c2cc(F)ccc2N1 (configuration not stated)	?	.	.	-	-	?
COc1ccc(CCC(=O)OCC(=O)Nc2c(C)n(C)n(-c3ccccc3)c2=O)cc1	-	-	-	-	-	-
CCN(CC)C(=O)CSc1nc(O)cc(=O)n1-c1ccccc1OC	-	-	-	-	-	-
C[C@H]1CN=C(N(C)C)N1CCC1CCCCC1	16µM	-	-	-	-	?
CCn1cc(C(=O)OCC(=O)OC2CC(C)CCC2C(C)C)c(=O)c2ccc(C)nc21 (configuration not stated)	?	?	?	-	?	18.4µM
CSc1cccc(NC(=O)OC2CCCCCCCCCCC2)c1	21µM	-	-	-	-	?
O=C(Nc1ccc(OCC(=O)N2CCC(Cc3ccccc3)CC2)cc1)c1ccco1	29µM	-	-	-	-	21µM
Cc1ccc(S(=O)(=O)N2CCN=C2SCc2ccc(Cl)c(Cl)c2)cc1	-	-	-	-	?	-
COc1ccc(-n2cc(CN[C@H]3CCCCNC3=O)c(-c3cccc(F)c3)n2)cc1	5.8µM	-	-	-	?	5.8µM
Cc1cccc(N=C2Sc3nc4c(C)c(C)ccc4cc3CN2CCN2CCOCC2)c1	23.1µM	?	?	-	?	18.4µM
CCCN(CCC)Cc1c(C(=O)N/N=C/C(C)=C\c2ccccc2)nnn1-c1nonc1N	26µM	-	?	-	?	16µM
O=C(NCCCc1ccccc1)C1CCN(C(=O)N2CCOc3ccc(Cl)cc32)CC1	14.6µM	.	.	-	?	16.4µM
Cc1ccc(-n2[nH]c(C)c(C=Nc3ccc(Br)cn3)c2=O)cc1	?	-	-	-	-	?
COc1ccc(CCNC(=O)c2ccc(CNc3nc(=S)[nH]c4ccccc34)cc2)cc1OC	?	-	-	-	-	15µM
COC(=O)c1sccc1OCc1cccc(OC)c1	-	-	-	-	-	-
Cc1nnc(NC(=O)c2cccc(S(=O)(=O)N3CCCC3)c2)s1	-	-	-	-	-	-
COc1ccc(-c2cc(NC=O)c3ncc(-c4cnn(C)c4)n3c2)cc1	?	?	?	-	?	?
COc1cccc2c(=O)cc(C)n(CC(=O)Nc3ccc(C)c(C)c3)c12	15µM	?	-	-	-	?
CC(C)n1nc(C(=O)Nc2cccc(S(=O)(=O)N3CCCCC3)c2)c2ccccc2c1=O	-	-	-	-	-	13µM
CCn1c(CN2CCC(C)CC2)nc2cc(NC(=O)c3ccc([N+](=O)[O-])cc3)ccc21	?	.	.	-	-	?
CCCOCc1ccc(O)c2ncccc12	0.581µM	-	?	-	?	0.82µM
COC(=O)c1cccc2c(C(=O)O)cc(-c3ccccc3)nc12	-	-	-	-	-	-
Cc1nn(-c2ccccc2)c(C)c1/C=N/NC(=O)CSc1nc2ccccc2c(=O)n1-c1ccc(Br)cc1	?	20.6µM	13µM	-	?	?
CCN1CCN(c2ccc(S(=O)(=O)N3CCCCC3)cc2NC(=O)c2cccc(OC(F)F)c2)CC1	21µM	-	-	-	-	?
CC(=O)N1CCC(N(Cc2ccco2)C(=O)Nc2cccc(C)c2)CC1	?	.	.	-	-	-
SMILES	DT40 TDP1 no CPT	HT1080NT lethal	HT1080 IDH1KD tx	HepG2 tox	TGFb inhibitor	DT40 TDP1 CPT
COc1ccc(OCCN2CCC(C(=O)NC(c3ccc(Cl)cc3)c3cnccn3)CC2)cc1 (configuration not stated)	?	-	-	-	-	?
CCc1nnc(NC(=O)CSc2ncnc3c2oc2ccccc23)s1	-	-	-	-	-	-
CSc1ncccc1C(=O)OCC(=O)N(C)Cc1ccc(C)cc1	?	-	-	-	-	?
COc1ccc2[nH]c(=O)c(CN(Cc3nnnn3Cc3ccccc3)CC3CCCO3)cc2c1 (configuration not stated)	?	-	-[9.24 µM]	-	-	12µM
CCOc1ccc(CNC(=O)c2sc3ncnc(N(C)C4CCCCC4)c3c2C)cc1	?	.	.	-	?	16.4µM
O=C(CSc1ncnc2[nH]ncc12)Nc1nc(-c2ccc(F)c(F)c2)cs1	21µM	-	-	-	-	13µM
OCc1ccc(-c2cccc3nccn23)cc1	-	-	-	-	-	-
CC1(C)CC(NNCCC#N)=CC(=[N+]2CCCC2)C1	?	-	-	-	-	?
CN1c2ccsc2C(O)=C(C(=S)Nc2ccccc2)S1(=O)=O	23.1µM	-	-	-	-	14.6µM
Cc1ccc(-c2nc3ccccn3c2Nc2ccccc2C)o1	16µM	-	-	.	.	?
COc1ccc(NC(=S)N2CCN(Cc3ccccc3)CC2)cc1	?	-	-	-	-	-
CC1CCN(c2ccc(-c3cccs3)nn2)CC1	10µM	?	-	-	-	?
Cn1cc(/C=N/NC(=O)c2ccc(C#N)cc2F)c2ccccc21	-	-	-	-	-	-
C[C@H]1CN([C@@H](C)CO)C(=O)CCCn2nncc2CO[C@H]1CN(C)S(=O)(=O)c1ccc(Oc2ccccc2)nc1	8.2µM	-	-	-	-	10µM
COc1ccc(CN2CCN(C(C)=O)CC2)cc1OC1CCN(C(=O)c2ccc3ccccc3n2)CC1	-	.	.	.	.	-[9.04 µM]
O=C(CSc1ncnc2c1cnn2-c1ccc(F)cc1)NC1CCCC1	21µM	-	-	-	-	18µM
